Reference: PubChem BioAssay AID2057 (The Scripps Research Institute Molecular Screening Center, 2009)
The whole screen tested about 320,000 compounds, of which about 2,100 (0.66%) were called active.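 The calls were made as follows: active = inhibition above the mean inhibition of all tested compounds plus 3 SD, set per campaign (cut at about 40% in these data); inactive = the rest.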 Only a selection was taken, and actives are over-represented in it overall.

target: Induced myeloid leukemia cell differentiation protein Mcl-1 (Homo sapiens) (UniProt Q07820); experiment: inhibitors of MCL1 binding to BIM-BH3, primary screen, biochemical, fluorescence polarization (AID 2057); settings: GST-MCL1 / FITC-Bim-BH3 fluorescence polarization; at 10.9 µM; hits give high values;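 also: 0% = DMSO wells and 100% = unlabeled Bim-BH3 peptide control; higher means more loss of mP so more displacement of Bim peptide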
Sequence (Q07820 whole entry, looked up): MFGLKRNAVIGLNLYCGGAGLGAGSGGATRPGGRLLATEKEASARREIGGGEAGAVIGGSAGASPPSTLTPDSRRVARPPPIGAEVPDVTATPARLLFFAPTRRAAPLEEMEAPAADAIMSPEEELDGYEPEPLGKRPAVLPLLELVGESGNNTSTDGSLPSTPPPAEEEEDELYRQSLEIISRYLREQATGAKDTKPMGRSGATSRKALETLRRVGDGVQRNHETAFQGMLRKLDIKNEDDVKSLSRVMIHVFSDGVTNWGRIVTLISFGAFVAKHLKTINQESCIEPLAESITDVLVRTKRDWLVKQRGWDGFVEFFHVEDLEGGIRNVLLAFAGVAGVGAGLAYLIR

Q: For `COc1cccc(N2C(=O)NC(=O)/C(=C\c3cn(C)c4ccccc34)C2=O)c1`, which inhibition is on record?
A: 55% (active)

Q: With `C=CCN1C(=O)C2(C(C(=O)OCC)=C(N)Oc3c2c(=O)oc2ccccc32)c2ccccc21` (stereo not given) as the compound, how does the inhibition read?
A: 1.78% (inactive)

Q: For `Cc1ccc(C)c(NC2=NCCCS2)c1`, which inhibition is on record?
A: 0.88% (inactive)

Q: How did the inhibition turn out when `Cc1ccccc1N1C(=O)NC(=O)/C(=C\c2cc(C)n(C)c2C)C1=O` was run?
A: 1.23% (inactive)

Q: For `CN(c1ccccc1)c1ccc([N+](=O)[O-])c2nonc12`, which inhibition is on record?
A: -24.9% (inactive)

Q: With `COc1cccc(OC)c1C(=O)NC(=S)N1C[C@H]2C[C@H](C1)c1cccc(=O)n1C2` as the compound, how does the inhibition read?
A: 9.55% (inactive)

Q: With `O=C(CCC(=O)N1C[C@H]2C[C@@H](C1)c1cccc(=O)n1C2)NCc1ccccc1C(F)(F)F` as the compound, how does the inhibition read?
A: 2.96% (inactive)

Q: For `O=C1NC(=O)N(c2ccccc2)C(=O)/C1=C/c1ccc([N+](=O)[O-])s1`, which inhibition is on record?
A: 44.1% (active)

Q: With `COc1ccc(N2C(=O)/C(=C/c3ccco3)C(=O)NC2=S)cc1` as the compound, how does the inhibition read?
A: 53.9% (active)

Q: How did the inhibition turn out when `COc1ccc(CN2C(=O)NC(=O)/C(=C\c3ccc(OC)c(OC)c3OC)C2=O)cc1` was run?
A: -3.16% (inactive)

Q: For `Cc1cccc(OP(=O)(Oc2cccc(C)c2)OC(c2ccccc2)C(F)(F)F)c1` (stereo not given), which inhibition is on record?
A: 2.04% (inactive)

Q: Which inhibition does the source give for `Cc1cc(/C=C2/C(=O)NC(=O)N(Cc3ccco3)C2=O)c(C)n1-c1ccc(C(=O)O)cc1` here?
A: -11.8% (inactive)

Q: For `CCOP(=S)(OCC)SCOC(=O)NCC(=O)OC`, which inhibition is on record?
A: 6.09% (inactive)

Q: Which inhibition does the source give for `CCN(CC)C(=O)Oc1ccc(NC(=O)N2CCOCC2)cc1` here?
A: 3.93% (inactive)

Q: How did the inhibition turn out when `Cc1c(C(=O)O)cccc1-n1c(C)cc(/C=C2\C(=O)NC(=O)N(c3ccc4c(c3)OCO4)C2=O)c1C` was run?
A: 2.52% (inactive)
